# Source: PubChem BioAssay (NCATS)
# Inconclusive results are not listed. Entries that show only a call come without a potency. Activity calls are given as the source filed them. Unless noted, calls follow the shape of the dose curve; as a rule, active = well fitted curve in the direction sought with a large enough effect; inconclusive = small, poorly fitted or top-dose-only effect, or another doubt; inactive = no such curve, though single readings can be large; an effect the other way counts as inactive or inconclusive.
# Key:
# [1] = qHTS Assay for Identification of Small Molecule Inducers of Hypoxia Response (AID 2120; active = well fitted curve in the direction sought with a large enough effect in the signal ratio, with a control signal flat, not every such curve was filed as active; the % refers to the signal ratio)
# Summary of the method: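 HRE-bla ME-180 cells in Opti-MEM with 0.5% dialyzed FBS, pre-plated 4-5 h, then compound titration for 17 h at 37 degrees Celsius. CCF4 loaded 2.5 h at room temperature; 460/530 nm ratio gave %Activity and AC50 for induction.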
# [2] = qHTS for differential inhibitors of proliferation of Plasmodium falciparum line W2 (AID 1883); conditions: Potency: Plasmodium falciparum W2 proliferation inhibition;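 also: parasites grown with compound for 72 h before lysis and staining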; also: potency is read from the fitted curve at half-maximal effect
# [3] = biological target: ATP-dependent DNA helicase Q1 (Homo sapiens) (UniProt P46063); experiment: qHTS Validation Assay for Inhibitors of RecQ-Like Dna Helicase 1 (RECQ1) (AID 2353); also: potency is read from the fitted curve at half-maximal effect
# ATP-dependent DNA helicase Q1 (Homo sapiens), sequence (P46063 whole entry, looked up): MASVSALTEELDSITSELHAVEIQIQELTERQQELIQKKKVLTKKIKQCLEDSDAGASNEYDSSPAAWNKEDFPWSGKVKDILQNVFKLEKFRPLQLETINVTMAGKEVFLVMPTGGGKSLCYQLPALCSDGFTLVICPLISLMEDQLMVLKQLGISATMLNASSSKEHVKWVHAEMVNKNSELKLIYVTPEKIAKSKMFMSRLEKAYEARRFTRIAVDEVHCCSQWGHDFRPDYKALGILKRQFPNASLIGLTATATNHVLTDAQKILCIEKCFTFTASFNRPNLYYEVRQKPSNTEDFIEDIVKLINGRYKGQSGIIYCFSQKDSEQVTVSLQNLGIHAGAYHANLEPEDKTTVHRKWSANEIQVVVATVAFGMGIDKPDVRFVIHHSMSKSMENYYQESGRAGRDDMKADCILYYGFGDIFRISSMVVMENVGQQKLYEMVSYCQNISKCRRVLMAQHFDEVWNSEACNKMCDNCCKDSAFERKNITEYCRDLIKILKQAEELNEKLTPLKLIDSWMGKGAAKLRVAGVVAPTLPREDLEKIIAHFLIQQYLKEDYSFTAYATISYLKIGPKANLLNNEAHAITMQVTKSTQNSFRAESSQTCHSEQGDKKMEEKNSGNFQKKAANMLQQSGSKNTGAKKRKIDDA
# Summary of the method: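 50 nM RECQ1T1 preincubated 15 min with compound in Tris pH 8.0 buffer with MgCl2, DTT, Tween-20 and 2.5 ug/ml poly(dI-dC); started with 200 nM TAMRA/BHQ-2 forked duplex and 2 mM ATP. Unwinding read as fluorescence (525/598 nm), two reads 2 h apart.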
# [4] = qHTS for differential inhibitors of proliferation of Plasmodium falciparum line GB4 (AID 1816); conditions: Potency: Plasmodium falciparum GB4 proliferation inhibition;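 also: parasite growth measured after 72 h incubation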; also: potency is read from the fitted curve at half-maximal effect
# [5] = qHTS for differential inhibitors of proliferation of Plasmodium falciparum line 3D7 (AID 1876); also: potency is read from the fitted curve at half-maximal effect
# [6] = qHTS for differential inhibitors of proliferation of Plasmodium falciparum line D10 (AID 1877);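 also: parasites grown with compound for 72 h before DNA staining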; also: potency is read from the fitted curve at half-maximal effect
# [7] = qHTS for differential inhibitors of proliferation of Plasmodium falciparum line Dd2 (AID 1882); conditions: Potency: Plasmodium falciparum Dd2 proliferation inhibition; also: nearly all actives have a fitted effect of over 65% in size; also: potency is read from the fitted curve at half-maximal effect
# Summary of the method: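 Dd2-infected erythrocytes (0.3% parasitemia, 2.5% hematocrit final) incubated with compound 72 h at 37 C, 5% CO2; lysed with saponin/Triton buffer containing SYBR Green I, incubated overnight in the dark, then read by fluorescence (485/535 nm). Normalized to 0.29 uM artemisinin and DMSO.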
# [8] = qHTS for differential inhibitors of proliferation of Plasmodium falciparum line HB3 (AID 1886); conditions: Potency: Plasmodium falciparum HB3 proliferation inhibition;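 also: parasites grown with compound for 72 h before SYBR Green readout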; also: potency is read from the fitted curve at half-maximal effect
# [9] = biological target: RecQ-like DNA helicase BLM (Homo sapiens) (UniProt P54132); experiment: qHTS Validation Assay for Inhibitors of Bloom's syndrome helicase (BLM) (AID 2364)
# RecQ-like DNA helicase BLM (Homo sapiens), sequence (P54132 whole entry, looked up): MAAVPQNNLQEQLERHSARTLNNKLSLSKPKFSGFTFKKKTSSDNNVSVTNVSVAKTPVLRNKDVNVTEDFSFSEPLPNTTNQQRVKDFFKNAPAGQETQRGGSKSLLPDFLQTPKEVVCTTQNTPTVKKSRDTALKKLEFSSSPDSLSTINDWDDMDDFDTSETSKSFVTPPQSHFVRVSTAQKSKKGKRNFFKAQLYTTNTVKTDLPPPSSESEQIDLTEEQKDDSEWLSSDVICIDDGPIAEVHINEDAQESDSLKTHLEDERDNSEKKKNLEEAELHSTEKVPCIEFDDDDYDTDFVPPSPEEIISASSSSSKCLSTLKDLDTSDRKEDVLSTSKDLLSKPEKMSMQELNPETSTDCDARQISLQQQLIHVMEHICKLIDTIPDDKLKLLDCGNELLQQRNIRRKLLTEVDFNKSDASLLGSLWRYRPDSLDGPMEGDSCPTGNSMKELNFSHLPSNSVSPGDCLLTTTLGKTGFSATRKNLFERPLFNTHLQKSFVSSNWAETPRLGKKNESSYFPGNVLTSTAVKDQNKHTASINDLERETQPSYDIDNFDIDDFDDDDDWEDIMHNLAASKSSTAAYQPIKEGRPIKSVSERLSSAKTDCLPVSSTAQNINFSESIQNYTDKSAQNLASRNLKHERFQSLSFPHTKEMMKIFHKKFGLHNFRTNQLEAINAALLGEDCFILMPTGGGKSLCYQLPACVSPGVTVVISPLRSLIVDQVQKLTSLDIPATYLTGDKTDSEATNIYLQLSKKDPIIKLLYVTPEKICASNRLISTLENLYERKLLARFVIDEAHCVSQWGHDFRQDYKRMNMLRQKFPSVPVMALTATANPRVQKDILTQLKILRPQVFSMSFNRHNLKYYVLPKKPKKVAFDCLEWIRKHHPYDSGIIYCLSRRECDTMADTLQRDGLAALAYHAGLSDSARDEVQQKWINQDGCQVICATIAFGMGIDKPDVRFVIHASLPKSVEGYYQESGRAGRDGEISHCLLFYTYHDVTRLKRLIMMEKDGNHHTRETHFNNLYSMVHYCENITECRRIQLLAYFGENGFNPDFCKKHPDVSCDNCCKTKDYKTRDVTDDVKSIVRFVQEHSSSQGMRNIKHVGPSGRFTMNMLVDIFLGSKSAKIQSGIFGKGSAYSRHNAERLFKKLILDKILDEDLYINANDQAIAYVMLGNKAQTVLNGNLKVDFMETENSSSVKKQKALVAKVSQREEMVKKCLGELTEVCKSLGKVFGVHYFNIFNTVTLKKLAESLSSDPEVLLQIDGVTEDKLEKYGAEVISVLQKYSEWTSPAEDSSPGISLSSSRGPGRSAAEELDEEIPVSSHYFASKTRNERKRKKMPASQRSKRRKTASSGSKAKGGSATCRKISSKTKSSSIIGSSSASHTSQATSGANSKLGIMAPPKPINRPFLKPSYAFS
# Summary of the method: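 BLM 50 nM in 25 mM Tris-HCl pH 8.0, 5 mM NaCl, 2 mM MgCl2, 1 mM DTT, 0.01% Tween-20, 2.5 ug/ml poly(dI-dC); 15 min cpd preinc, RT. Start: 200 nM forked DNA + 2 mM ATP (final). TAMRA read, 2 reads 2 h apart.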
smiles,measurement,setting,value
Nc1ccccc1C(=O)O,outcome,[1],inactive
Nc1ccccc1,outcome,[1],inactive
COC(=O)C(c1ccccc1)C1CCCCN1 (configuration not stated),outcome,[1],inactive
CCCC(C)(COC(N)=O)COC(N)=O,outcome,[1],inactive
C[C@]12CCC(=O)C=C1CC[C@@H]1[C@@H]2CC[C@@]2(C)[C@H]1CC[C@]2(C)O,outcome,[1],inactive
O=C(O)CCCc1ccc(N(CCCl)CCCl)cc1,Potency,[2],11.2 µM (active)
same,outcome,[1],inactive
same,Potency,[3],inactive
Oc1ccc(Cl)cc1,outcome,[1],inactive
CCC(C)(C)c1ccc(O)cc1,outcome,[1],inactive
CCC1(c2ccc(N)cc2)CCC(=O)NC1=O (configuration not stated),Potency,[4],inactive
same,Potency,[5],inactive
same,Potency,[6],inactive
same,Potency,[7],inactive
same,Potency,[2],inactive
same,Potency,[8],inactive
same,Potency,[3],inactive
same,outcome,[9],inactive
CCCCC/C=C\C/C=C\C/C=C\C/C=C\CCCC(=O)NCC(=O)O,Potency,[4],14.1 µM (active)
same,Potency,[7],inactive
same,Potency,[8],14.1 µM (active)
same,Potency,[3],3.98 µM (active)
same,outcome,[9],inactive
CC(=O)N1CCN(c2ccc(OC[C@H]3CO[C@](Cn4ccnc4)(c4ccc(Cl)cc4Cl)O3)cc2)CC1,Potency,[4],7.94 µM (active)
same,Potency,[5],7.08 µM (active)
same,Potency,[6],10 µM (active)
same,Potency,[7],7.94 µM (active)
same,Potency,[2],7.08 µM (active)
same,Potency,[8],11.2 µM (active)
C[C@]12CCC(=O)C=C1CC[C@@H]1[C@@H]2CC[C@]2(C)C(=O)CC[C@@H]12,Potency,[5],inactive
same,Potency,[7],inactive
same,Potency,[8],inactive
same,Potency,[3],inactive
CC(C)(C)NCC(O)c1ccccc1Cl (configuration not stated),Potency,[4],6.31 µM (active)
same,Potency,[7],12.6 µM (active)
same,Potency,[2],4.47 µM (active)
same,Potency,[3],inactive
